Screening data: PubChem BioAssay, NMMLSC
In the library only some 1.8% were active in any assay of this set; here they are far more common.
VLA-4 agonist: enhancers of LDV-FITC binding to VLA-4 integrin, primary screen, Jurkat cells, flow cytometry. Integrin alpha-4 (Homo sapiens), P13612. activation, % at 10 µM (by protocol). 24,000 tested, under 10 active;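 active = fluorescent ligand binding to cells raised by more than 40% of the manganese-induced maximum; inconclusive = compound's own fluorescence above 85% of the ligand control signal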;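 also: 0% = ligand binding without compound and 100% = manganese-stimulated maximal binding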
Autofluor Jurkat: compound autofluorescence on Jurkat cells, primary screen, artefact control for VLA-4 allosteric ligand project, cell-based, flow cytometry. stronger effect = higher value; 1 = vehicle-only cell background. fluorescence ratio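 (tested at 10 µM compound in the well)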. 24,000 tested, 0.61% active. AID 576, 2007;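 active = fluorescence ratio above 2.44, which is 1 plus 3 SD of all ratios; inconclusive = signal too bright to measure linearly, ratio around 10 or more; inactive = fluorescence ratio below 2.44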;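 also: green fluorescence of cells measured with 488 nm excitation and 530 nm emission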
FPRL1 binder: human FPRL1 ligands by binding competition, primary screen, cell-based, FPR counter-screen, flow cytometry; inhibition, % (test concentration not listed); FPRL1-expressing cells, fluorescent ligand binding inhibition; 24,000 tested, 0.3% active; N-formyl peptide receptor 2 (Homo sapiens), P25090; AID 441, 2006;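 also: 0% = buffer alone and 100% = receptor blocker peptide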
Target sequence (P25090 whole entry, looked up): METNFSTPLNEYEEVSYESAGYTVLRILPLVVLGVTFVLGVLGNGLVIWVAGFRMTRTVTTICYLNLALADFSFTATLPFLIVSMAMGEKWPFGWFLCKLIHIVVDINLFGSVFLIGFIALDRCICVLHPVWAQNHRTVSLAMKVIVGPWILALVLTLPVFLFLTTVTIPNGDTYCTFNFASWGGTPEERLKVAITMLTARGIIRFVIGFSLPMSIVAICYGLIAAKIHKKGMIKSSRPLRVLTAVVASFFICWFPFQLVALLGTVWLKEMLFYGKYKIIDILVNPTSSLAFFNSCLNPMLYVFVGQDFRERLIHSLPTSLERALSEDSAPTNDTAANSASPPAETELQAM
FPR binder: human FPR ligands by binding competition, primary screen, cell-based, FPRL1 counter-screen, flow cytometry; FPR-expressing cells, fluorescent ligand binding; inhibition, % (test concentration not listed); 24,000 tested, 0.74% active;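 also: 0% = buffer wells and 100% = receptor blocker peptide wells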
VLA-4 antagonist: inhibitors of LDV-FITC binding to Mn2+-activated VLA-4, primary screen, Jurkat cells; AID 529, 2006; LDV-FITC binding with Mn2+, flow cytometry; 100% = Mn2+-driven binding gain fully reversed; 24,000 tested, 0.2% active; inhibition, % at 10 µM (by protocol); Integrin alpha-4 (Homo sapiens), P13612;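 active = inhibition above 50%; inconclusive = compound itself fluorescent, judged against control cell fluorescence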;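 also: 0% = Mn2+ stimulated cells lacking compound and 100% = ligand binding without Mn2+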
Starred values were filed as active, the others as inactive. Rule as the data show it, unless noted: active = inhibition above about 30%; inconclusive = no clear call, values can overlap the other calls; inactive = below that.

How did COc1cccc(C2C(C(=O)c3cccs3)=C(O)C(=O)N2CCCn2ccnc2)c1OC (configuration not stated) do in these assays?
VLA-4 agonist: -2; Autofluor Jurkat: 1; FPRL1 binder: -1; FPR binder: 32*; VLA-4 antagonist: -10

What do the screens show for `O=C(C1CC1)N1CCc2cc(Br)cc(S(=O)(=O)NCC3COc4ccccc4O3)c21` (configuration not stated)?
VLA-4 agonist: inconclusive; Autofluor Jurkat: 1.1; FPRL1 binder: 7; FPR binder: -3; VLA-4 antagonist: inconclusive

How did CCOC(=O)N1CCC(NS(=O)(=O)c2cc3c(cc2Cl)NC(=O)CO3)CC1 do in these assays?
VLA-4 agonist: inconclusive; Autofluor Jurkat: 5.1*; FPRL1 binder: -8; FPR binder: -19; VLA-4 antagonist: inconclusive

What do the screens show for `O=C1c2ccccc2C(Nc2ccc3c(c2)OCCO3)N1Cc1ccccc1` (configuration not stated)?
VLA-4 agonist: 2; Autofluor Jurkat: 1.1; FPRL1 binder: -6; FPR binder: -5; VLA-4 antagonist: -5

How did O=C(Nc1ccc(Nc2ccccc2)cc1)c1ccc(Br)o1 do in these assays?
FPRL1 binder: 34*; FPR binder: 18

Results for Cc1ccc2nc(NC3=NCN(Cc4ccco4)CN3)nc(C)c2c1 ?
VLA-4 agonist: inconclusive; Autofluor Jurkat: 3.5*; FPRL1 binder: 1; FPR binder: -10; VLA-4 antagonist: inconclusive

Results for COCCn1nnnc1C(c1ccccc1OC)N1CCc2ccccc2C1 (configuration not stated) ?
VLA-4 agonist: -1; Autofluor Jurkat: 0.99; FPRL1 binder: 0; FPR binder: -3; VLA-4 antagonist: 0

How did Cc1ccsc1C1C2=C(CCCC2=O)Nc2ncnn21 (configuration not stated) do in these assays?
VLA-4 agonist: -1; Autofluor Jurkat: 0.98; FPRL1 binder: -2; FPR binder: 9; VLA-4 antagonist: -26

What do the screens show for `COc1ccc(-n2c(Cc3cccn3C)nnc2SCC(=O)Nc2ccc(Cl)cc2)cc1`?
VLA-4 agonist: -4; Autofluor Jurkat: 0.9; FPRL1 binder: 1; FPR binder: 56*; VLA-4 antagonist: 7

Results for C=CCn1c(/N=C/c2ccc(N(C)C)cc2)nc2ccccc21 ?
VLA-4 agonist: inconclusive; Autofluor Jurkat: 4.8*; FPRL1 binder: inconclusive; FPR binder: inconclusive; VLA-4 antagonist: inconclusive

What do the screens show for `COc1cccc(-n2nnc3c(=O)n(CC(=O)N4CCC(Cc5ccccc5)CC4)cnc32)c1`?
VLA-4 agonist: -5; Autofluor Jurkat: 1.1; FPRL1 binder: -3; FPR binder: -1; VLA-4 antagonist: 74*

How did O=c1c2c(nc3c(-c4cccc5ccccc45)c[nH]n13)CCC2 do in these assays?
FPRL1 binder: -1; FPR binder: -14

What do the screens show for `CC(C)=CC(=O)OCC(=O)NC(=O)NC(C)(C)C`?
VLA-4 agonist: 4; Autofluor Jurkat: 1.1; FPRL1 binder: 8; FPR binder: -1; VLA-4 antagonist: -16

What do the screens show for `O=C(OC1CCCCC1)c1ccc2c(c1)C1C=CCC1C(C(=O)O)N2` (configuration not stated)?
VLA-4 agonist: inconclusive; Autofluor Jurkat: 3.8*; FPRL1 binder: 6; FPR binder: 10; VLA-4 antagonist: inconclusive

Results for CC(=O)c1cccc(NC(=O)C2C3C=CC(C4CC34)C2C(=O)O)c1 (configuration not stated) ?
FPRL1 binder: 0; FPR binder: -4

What do the screens show for `CCc1noc(N)c1C(=O)Nc1ccc(F)c(Cl)c1`?
VLA-4 agonist: -1; Autofluor Jurkat: 0.96; FPRL1 binder: 2; FPR binder: 11; VLA-4 antagonist: -4

Results for Cc1ccc(C2/C(=C(/O)c3ccccc3)C(=O)C(=O)N2CCN2CCOCC2)o1 (configuration not stated) ?
FPRL1 binder: 0; FPR binder: -5

What do the screens show for `C=CCNS(=O)(=O)c1ccc2nsnc2c1`?
VLA-4 agonist: 8; Autofluor Jurkat: 1; FPRL1 binder: 0; FPR binder: 15; VLA-4 antagonist: -5

Results for O/N=C/c1ccc(OCC(O)COc2ccc(/C=N/O)cc2)cc1 ?
VLA-4 agonist: 2; Autofluor Jurkat: 1.1; FPRL1 binder: 13; FPR binder: 0; VLA-4 antagonist: -14

How did CCOc1cc2[nH]c(=O)n(CCCCC(=O)NC3CCCCCC3)c(=O)c2cc1OCC do in these assays?
VLA-4 agonist: -10; Autofluor Jurkat: 0.95; FPRL1 binder: 8; FPR binder: 0; VLA-4 antagonist: 66*

How did COc1ccc(C(=O)N2CCN(S(=O)(=O)c3cc(Cl)ccc3OC)CC2)cc1 do in these assays?
VLA-4 agonist: 3; Autofluor Jurkat: 1; FPRL1 binder: 6; FPR binder: -3; VLA-4 antagonist: 0

Results for CC(C)c1ccc(NC(=O)C(c2ccc3c(c2)OCO3)N2CCC3(CC2)OCCO3)cc1 (configuration not stated) ?
VLA-4 agonist: -4; Autofluor Jurkat: 1.1; FPRL1 binder: -8; FPR binder: 10; VLA-4 antagonist: 54*

How did Cc1ccc(-c2c3c(=O)n(C)c(=O)n(C)c3c3c(C)cc(C)nn23)cc1 do in these assays?
VLA-4 agonist: 5; Autofluor Jurkat: 1; FPRL1 binder: 2; FPR binder: 10; VLA-4 antagonist: -21

Results for Cc1c(C)c2cc(Cl)c(O)c(CN3CCCCC3)c2oc1=O ?
VLA-4 agonist: 0; Autofluor Jurkat: 1.1; FPRL1 binder: 50*; FPR binder: 38*; VLA-4 antagonist: -17

What do the screens show for `Cc1noc(C)c1S(=O)(=O)N(CCc1ccccc1)Cc1ccccc1`?
VLA-4 agonist: -4; Autofluor Jurkat: 1.1; FPRL1 binder: -5; FPR binder: -1; VLA-4 antagonist: 14

How did Cc1c(C(=O)NCc2ccc3c(c2)OCO3)oc2ccc(S(=O)(=O)N3CCC(C)CC3)cc12 do in these assays?
VLA-4 agonist: 0; Autofluor Jurkat: 1.1; FPRL1 binder: 11; FPR binder: -2; VLA-4 antagonist: 19

What do the screens show for `CCOC(=O)c1c(NC(=O)c2cc(C3CC3)on2)sc2c1CCCC2`?
VLA-4 agonist: 1; Autofluor Jurkat: 1; FPRL1 binder: 58*; FPR binder: 10; VLA-4 antagonist: -5

How did N#Cc1c(C(F)(F)F)cc(-c2ccccc2)nc1SCc1nc(N)nc(N2CCOCC2)n1 do in these assays?
VLA-4 agonist: inconclusive; Autofluor Jurkat: 8.7*; FPRL1 binder: 47*; FPR binder: inconclusive; VLA-4 antagonist: inconclusive

What do the screens show for `CCOC(=O)C(NC(C)=O)(Nc1ccc(S(=O)(=O)Nc2cc(C)nc(C)n2)cc1)C(F)(F)F` (configuration not stated)?
VLA-4 agonist: -1; Autofluor Jurkat: 1; FPRL1 binder: 6; FPR binder: 2; VLA-4 antagonist: 36

What do the screens show for `Cc1ccc(C(=O)C2=C(O)C(=O)N(CCCn3ccnc3)C2c2ccc(OC(C)C)cc2)o1` (configuration not stated)?
FPRL1 binder: -2; FPR binder: 65*
